Cruzain Triton: qHTS Assay for Promiscuous and Specific Inhibitors of Cruzain (with detergent); AID 1478, 2009; Potency, µM, for inactives: max response, negative = inhibition, hits mostly inhibitors; purified cruzain, Z-FR-AMC fluorescence, 0.01% Triton; Cruzipain (Trypanosoma cruzi), P25779; actives 0.43% (n = 200,000);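 further: plate controls were neutral wells for no effect and buffer without enzyme for full effect; nearly all actives have a fitted effect of over 40% in size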
Target sequence (P25779 123-467 limits assumed): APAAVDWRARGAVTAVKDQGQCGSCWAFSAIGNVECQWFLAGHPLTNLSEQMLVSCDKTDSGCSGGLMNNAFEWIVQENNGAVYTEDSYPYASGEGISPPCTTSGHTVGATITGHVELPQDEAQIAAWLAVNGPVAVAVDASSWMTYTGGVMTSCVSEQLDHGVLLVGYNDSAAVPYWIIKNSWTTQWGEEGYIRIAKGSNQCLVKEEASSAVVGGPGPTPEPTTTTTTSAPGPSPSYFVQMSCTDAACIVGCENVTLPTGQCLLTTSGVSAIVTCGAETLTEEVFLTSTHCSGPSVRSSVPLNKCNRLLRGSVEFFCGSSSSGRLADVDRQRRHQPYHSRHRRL
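In this qHTS format, compounds are incubated with 1.5 nM cruzain for 15 min at room temperature before 2 uM Z-FR-AMC is added. Release of AMC is followed at 360/450 nm, and progress is taken as the 60 s fluorescence difference.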
Cruzain noTriton: qHTS Assay for Promiscuous and Specific Inhibitors of Cruzain (without detergent) | Potency, µM, for inactives: max response, negative = inhibition, most hits filed as inhibitors | actives 2.3% (n = 200,000) | purified cruzain, Z-FR-AMC fluorescence, no detergent | AID 1476, 2009;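 further: plate controls were enzyme without inhibitor for no effect and buffer without enzyme for full effect; nearly all actives have a fitted effect of over 40% in size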
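Detergent-free condition (0.00005% Triton X-100) in acetate buffer pH 5.5 with DTT. 1.5 nM enzyme and compound were pre-mixed 15 min, then 2 uM Z-FR-AMC substrate added; reaction progress from fluorescence change between first and third reads (60 s).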
* = called active by the depositor; ? = inconclusive; ! = not active in a repeat. This is a sample that favours compounds with a hit; in the whole collection about 2.4% have one here. The call rests on the fitted dose curve; in most records, active means well fitted curve in the direction sought with a large enough effect; inconclusive means small, poorly fitted or top-dose-only effect, or another doubt; inactive means no such curve, though single readings can be large; an effect the other way counts as inactive or inconclusive. Potency means the concentration at half of the fitted maximal effect.

SMILES	Cruzain Triton	Cruzain noTriton
CCOC(=O)C1=C(C)NC(=O)N[C@@H]1c1coc2cc(C)cc(C)c2c1=O	-0.9%	-11.7%
Cc1csc(SCC(=O)c2cc(C)n(Cc3cccs3)c2C)n1	-2.9%	7.1%
CCOC(=O)c1c(NC(=O)Nc2ccc(Cl)cc2)sc(C)c1C	-0.8%	25.1µM*
COc1ccc(NS(=O)(=O)c2ccc3[nH]c4c(c3c2)CCCCC4)cc1	-10.7%	?
CN(C)S(=O)(=O)c1cccc(NC(=O)c2cc(-c3cccs3)nc3ccccc23)c1	-3.8%	15.8µM*
CC1=C(C(=O)Nc2ccc(Cl)cc2)C(c2ccccc2C)n2ncc(C(=O)Nc3ccc(C)cc3)c2N1 (stereo not drawn)	-4.3%	31.6µM*
CN(C)c1ccc(/C=N/NC(=O)c2ccc(CN3C(=O)c4cccc5cccc3c45)cc2)cc1	-1.1%	3.98µM*
COc1cccc(C(=O)Nc2ccc(-n3nncc3-c3ccc(Br)cc3)cc2)c1OC	-1.2%	-8.0%
Cc1c(/C=C(\C#N)C(=O)Nc2cccc(Cl)c2)c2ccccc2n1Cc1ccccc1	-4.2%	3.98µM*
CC1CCCCC1NC(=O)COC(=O)c1ccccc1NC(=O)c1ccco1 (stereo not drawn)	2.5%	-0.5%
CCOc1ccccc1NC(=O)CC(c1ccc(F)cc1)N1Cc2ccccc2C1=O (stereo not drawn)	-1.3%	-2.3%
COc1ccc(Cl)cc1NC(=O)CSc1nc(N2CCCCC2)nc(N2CCCCC2)n1	6.0%	15.8µM*
CC(C)c1ccc2c(c1)NC(c1ccncc1)=NC(c1cccs1)=N2	-9.1%	1.8%
Cc1ccccc1NC(=O)CSc1nc(N)c(C#N)cc1C#N	4.6%	-10.7%
CC(=O)C1=NN(c2ccccc2)C2(S1)S/C(=C\c1ccccc1)C(=O)N2c1ccccc1 (stereo not drawn)	2.0%	10µM*
c1coc(C2Nc3cccc4cccc(c34)N2)c1	-10.6%	7.94µM*
c1cc2c3c(cccc3c1)NC1(CCCCC1)N2	0.0%	7.94µM*
CC(C)CCC[C@@H](C)[C@H]1CC[C@H]2[C@@H]3CC=C4C[C@@H](O)CC[C@]4(C)[C@H]3CC[C@]12C	0.8%	2.8%
Cc1nc2c(C(=O)NCCCN(CC(C)C)CC(C)C)cnn2c(C)c1Cc1c(F)cccc1Cl	0.2%	5.7%
Cc1cccc(OCCCCn2nnc3sc4c(c3c2=O)CCC(C)C4)c1 (stereo not drawn)	-1.4%	-9.3%
COc1ccc([N+](=O)[O-])cc1NC(=O)CSc1ccccc1	-9.2%	6.8%
O=C(NC1CCCCC1)c1ccccc1NC(=S)NC(=O)C1CCC1	1.9%	-11.5%
CCCCNS(=O)(=O)c1ccc(NS(=O)(=O)c2c(C)cc(C)cc2C)cc1	-10.8%	2.9%
COc1cc(-c2ccc(NC(=O)c3ccc(C)cc3)c(OC)c2)ccc1NC(=O)c1ccc(C)cc1	-1.4%	-29.6%
COc1ccc(OC)c(-c2cc(C(=O)Nc3sc4c(c3C#N)CCC(C)C4)c3ccccc3n2)c1 (stereo not drawn)	0.8%	?
SMILES	Cruzain Triton	Cruzain noTriton
N#CC1=C(N)N2C(=C(C#N)C1c1ccccc1)Sc1ccccc12 (stereo not drawn)	-2.4%	12.6µM*
CC(C)c1ccc(NC(=O)Cn2nnc(C(=O)NCc3cccs3)c2N)cc1	0.3%	-7.5%
NCCNC(=S)S	0.8%	4.1%
C[C@@]12CC[C@@H]3[C@H](CCC4=CC(=O)CC[C@]43C)[C@@H]1CC[C@@H]2C(=O)COS(=O)(=O)c1ccc(Br)cc1	1.3%	7.3%
CC(C)NC(=O)N1CC[C@@]2(CCCN(C(=O)c3csnn3)C2)C1	2.6%	3.9%
O=C(/C=C/c1ccccc1Cl)NC(=S)Nc1ccccc1C(=O)NC1CCCCC1	1.5%	3.98µM*
Cc1ccc2nc(N3CCN(c4ccccc4)CC3)c3nnnn3c2c1	-0.3%	-1.9%
O=C(O)CSc1nnc2c3ccccc3c3ccccc3c2n1	-3.2%	-5.8%
O=C(Nc1cccc(F)c1)N1CC[C@@]2(CCCN(C(=O)c3cc(C(F)(F)F)cc(C(F)(F)F)c3)C2)C1	-8.4%	?
CS(=O)(=O)N1CCC2(CCCN(C(=O)Nc3ccccc3)C2)CC1	7.5%	-1.1%
Cc1ccc(C(=O)NC(NC(=S)Nc2ccc(S(N)(=O)=O)cc2)C(Cl)(Cl)Cl)cc1 (stereo not drawn)	-16.9%	-4.4%
O=C(Nc1ccc2oc(-c3cccc4c(Br)cccc34)nc2c1)c1ccc(F)cc1	-0.1%	15.8%
COc1cc2c(cc1NC(=O)COC(=O)c1ccc(C(C)(C)C)cc1)oc1ccccc12	-1.1%	12.6µM*
CC(=O)Nc1cccc(NC(=O)c2ccc([N+](=O)[O-])cc2Cl)c1	-1.6%	4.2%
O=C(N/N=C\c1ccc(CN(Cc2ccc(Cl)cc2)S(=O)(=O)c2ccccc2)o1)C(=O)Nc1ccc(F)cc1	1.6%	7.94µM*
c1ccc(-c2cc(-c3nnc4n3N=C(c3ccc5ccccc5c3)CS4)[nH]n2)cc1	-3.2%	25.1µM*
COC(=O)c1ccc(/C=C(\C#N)c2nc3ccccc3s2)cc1	3.1%	11.7%
O=C(c1ccccc1)N1CCn2c(nc3ccccc32)C1	0.1%	-8.1%
COc1ccc(/C=C/C(=O)C(C(N)=O)=C2SCCS2)cc1	-5.8%	7.2%
Fc1cccc(Nc2nc3ccccc3n3nnnc23)c1	-0.1%	?
N#C/C(=C\c1ccc(-c2ccc(Br)cc2)o1)C(=O)Nc1ccccc1O	-0.4%	14.7%
C1CCOC1	2.6%	4.8%
O=C(OCC1CO1)C1CCCCC1C(=O)OCC1CO1 (stereo not drawn)	-3.6%	?
CCCCCCCc1cc2c(cn1)C(=O)C(C)(OC(C)=O)C(O)=C2Cl (stereo not drawn)	-1.9%	-7.0%
COc1cccc(-c2cc(C(=O)Nc3ccc(Br)c(C)c3)[nH]n2)c1	-1.2%	12.6µM*
SMILES	Cruzain Triton	Cruzain noTriton
O=C(NC1CCCCC1)c1ccc2c(c1)N(Cc1ccccc1Cl)C(=O)c1ccccc1S2	2.1%	10µM*
CCc1ccc(NC(=O)C2CCN(c3cc(C)nc4c(-c5ccc(Cl)cc5)c(C)nn34)CC2)cc1	1.4%	-7.4%
Cc1ccc(NC(=O)c2nc(S(C)(=O)=O)ncc2N(Cc2cccc(F)c2)Cc2ccco2)cc1C	-3.1%	?
Cc1ccc2[nH]c3c(NCCN4CCOCC4)ncnc3c2c1	-26.2%	20µM*
Cc1ccc(NC(=O)c2c(Nc3ccccc3C)sc(C(=O)c3ccccc3)c2N)cc1	-1.4%	6.31µM*
COc1ccc(C2C(C#N)=C(N)Nc3nc4ccccc4n32)cc1 (stereo not drawn)	1.1%	?
NC(Cc1cc(I)c(Oc2cc(I)c(O)c(I)c2)c(I)c1)C(=O)O (stereo not drawn)	0.1%	-2.9%
COc1ccc(/C=C2\SC(=S)N(NC(=O)c3csc4c3CCCC4)C2=O)cc1	2.1%	7.94µM*
CCN1/C(=C2\OC(=S)N(C)C2=O)Sc2ccccc21	4.7%	-7.6%
